Measured values taken from PubChem BioAssay AID602449 (Sanford-Burnham Center for Chemical Genomics, 2012).
Hit rate of the full screen: of about 360,000 compounds, about 5,000 (1.4%) were called active. The sample as a whole holds a higher share of actives than the screen did. Unmarked numbers belong to inactive results.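 Rule for the calls: active = inhibition of 50% or more, scaled per plate between neutral and stimulator controls; inactive = the rest.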

Experiment: blockers of Ca2+-induced mitochondrial swelling – biochemical, isolated mouse mitochondria, absorbance, primary screen (AID 602449);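 note: 0% = DMSO wells given calcium and 100% = 1 mM EGTA wells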
Conditions: 30 min, at 10 µM, hits give high values
Work on `O=C(CSc1ccc(-c2ccco2)nn1)NCc1ccc2c(c1)OCO2` yielded an inhibition of -0.3%. For `Cc1ccc(C)c(NC(=S)NCC(c2cccnc2)N2CCOCC2)c1` (stereo unspecified), the inhibition was -1.7%. In the case of `Cc1cc(C(=O)O)c(S(C)(=O)=O)s1`, the inhibition is reported as 0%. Work on `O=[N+]([O-])c1c(NCCO)cc(Sc2nc3ccccc3s2)c2nonc12` yielded an inhibition of 4.8%. `COc1ccc(NC(=O)c2cc3nc(-c4ccccc4)cc(C)n3n2)cc1OC` gave an inhibition of 2.1%. In the case of `N#Cc1nc(N)nc(N(c2ccccc2)c2ccccc2)n1`, the inhibition is reported as 0%. `CCOC(=O)c1cnc(Nc2nc3ccccc3o2)nc1CSC(=S)N1CCCCC1` gave an inhibition of 1.4%. Compound `Cn1c(Cc2cccc3ccccc23)nnc1SCC(=O)N1CCN(c2cccc(Cl)c2)CC1` has an inhibition of -0.5%. Work on `CCOc1ccc(S(=O)(=O)NCCCn2ccnc2)cc1NC(C)=O` yielded an inhibition of -0.5%. In the case of `O=C1CSc2ccc(S(=O)(=O)NCc3ccccc3)cc2N1`, the inhibition is reported as -1.3%. Work on `CCOC(=O)c1c(NC(=O)Cn2nc(C(F)(F)F)cc2C)sc2c1CCC2` yielded an inhibition of 4%. `CC(C)(c1ccccc1)c1ccc(OCCN2CCCC2)cc1` gave an inhibition of 2%. Compound `O=C(Nc1ccc2c(c1)OCCO2)c1ccc(Cl)c(S(=O)(=O)N2CCCCC2)c1` has an inhibition of 9%. `O=C(CCN1C(=O)COc2ccccc21)NCCCN1CCN(c2ccc(F)cc2)CC1` gave an inhibition of -0.5%. With `CCOC(=O)c1oc2c(CN3CCN(C)CC3)c(O)ccc2c(=O)c1-c1ccc(Br)cc1` the inhibition was 9.1%. Compound `CC1=C(C(=O)N2CCOCC2)CC(CC(=O)NCCN2CCOCC2)C(=O)N1CCC1=CCCCC1` (stereo unspecified) has an inhibition of 5.2%. For `c1ccc2c(CSCc3nc4ccccc4[nH]3)cccc2c1`, the inhibition was 74.4% (active). Compound `Cc1c[n+]([O-])ccc1[N+](=O)[O-]` has an inhibition of -0.3%. In the case of `COc1cccc(NC(=O)Nc2nnc(N3CCCCC3C)s2)c1` (stereo unspecified), the inhibition is reported as 0.5%. For `CCOC(=O)c1sc(NC(=O)CSc2nc(C)cc(C(F)(F)F)n2)c(C#N)c1C`, the inhibition was 13.1%. In the case of `Cc1cc2ncn(CCCCOc3ccccc3)c2cc1C`, the inhibition is reported as 77.9% (active). Work on `COc1ccc(C)cc1-n1nnnc1SCC(=O)c1cc(C)n(Cc2ccco2)c1C` yielded an inhibition of -2.3%. `COc1ccc(C(=O)NCc2nnc(SCC(=O)Nc3cccc(OC)c3)o2)cc1` showed an inhibition of -0.9%. `COC(=O)CNC(c1ccccc1Cl)c1cc(Br)ccc1NC(=O)CCN1CCOCC1` (stereo unspecified) showed an inhibition of -1%. `Cc1cc(C(=O)NC2CCN(Cc3ccccc3)CC2)n[nH]1` showed an inhibition of -1.6%. Compound `CC(C)CNC(=S)Nc1ccc(F)cc1` has an inhibition of 2.1%. For `Cc1ccc(C)c(NC(=S)NNC(=S)Nc2ccc(C(C)C)cc2)c1`, the inhibition was 93.7% (active). `CCCCNc1c(-c2cccc(Sc3ccc(OC)cc3)c2)nc2ccccn12` gave an inhibition of 6.5%. With `O=C(c1ccc(Cl)cc1)c1ccc(OCC(O)CN2CCCCC2)cc1` (stereo unspecified) the inhibition was 96.3% (active). In the case of `CNC(=O)Nc1cc(C(C)(C)C)no1`, the inhibition is reported as -2.3%. `O=C(Nc1nsc(-c2ccccc2)n1)c1ccncc1` gave an inhibition of 0.9%. In the case of `Cc1cc(C)n2c(NCc3ccccc3)c(CC(C)C)nc2n1`, the inhibition is reported as 0.4%. `CC(=O)c1cccc(NC(=O)c2cc(C)nn2-c2ccccc2)c1` gave an inhibition of -1.3%. In the case of `O=C(CSc1nc(-c2ccccc2)cs1)Nc1cccc([N+](=O)[O-])c1`, the inhibition is reported as 93% (active). In the case of `O=C(/C(=C/c1cccc(Cl)c1)c1nc2ccccc2[nH]1)c1ccccc1`, the inhibition is reported as 84.4% (active). Compound `CCCCNC(=S)NNC(=O)c1cc(C)on1` has an inhibition of -1.2%. With `Cc1c(C(=O)OC(C)C)sc(NC(=O)c2cccnc2)c1C#N` the inhibition was 67.6% (active). `Cc1ccc(NC(=O)c2cccc(S(=O)(=O)N3CCCc4ccccc43)c2)nc1` showed an inhibition of -1.2%. In the case of `O=[N+]([O-])c1ccc(N/N=C/c2ccccc2)cc1`, the inhibition is reported as 63.2% (active). For `COc1cccc(CNc2nc(NCc3ccccc3OC)nc3ccsc23)c1`, the inhibition was 94.6% (active). For `Cc1csc(NC(=O)CSc2nnc(-c3cccnc3)o2)n1`, the inhibition was -0.1%. `OCCc1ccc(NCCc2ccco2)cc1` gave an inhibition of -0.1%. Work on `CCOc1ncccc1C(=O)N(CC)CC(=O)Nc1ccc(NC(C)=O)cc1` yielded an inhibition of -0.1%. `COc1ccc(CCOC(=O)CNC(=O)c2ccc(Cl)cc2Cl)cc1` showed an inhibition of 1.4%. In the case of `COc1cccc(NC(=O)Cn2cnc3sc(C)c(S(=O)(=O)N4CCN(C)CC4)c3c2=O)c1`, the inhibition is reported as 0.8%. For `Cc1ccc(Sc2ccc(NC(=O)c3ccc(F)cc3)cc2C#N)cc1`, the inhibition was 72.3% (active). In the case of `Cc1cc(C)nc(NS(=O)(=O)c2ccc(N/C=C\C(=O)c3cccs3)cc2)n1`, the inhibition is reported as -0.9%. Compound `OC[C@@H]1CN(Cc2ccc(-c3ccccc3)cc2)C[C@H](n2cnc3c(NC4CCCC4)ncnc32)O1` has an inhibition of 17.2%. For `O=C(COC(=O)c1ccc[nH]c1=O)Nc1ccc2c(c1)OC(F)(F)O2`, the inhibition was 3%. With `O=C(NNS(=O)(=O)c1ccc(F)cc1)c1ccc([N+](=O)[O-])cc1Cl` the inhibition was -0.9%. Compound `N#Cc1c(-c2ccccc2)nc(SCc2cccc(C(F)(F)F)c2)[nH]c1=O` has an inhibition of 49.1%. `O=c1c2cc(Br)ccc2nc(-c2cccc(Cl)c2)n1O` showed an inhibition of 0.6%. In the case of `CC(C)CC(=O)N/C(N)=N/c1nc2ccccc2s1`, the inhibition is reported as 81.8% (active). `CN(N)c1nc(N2CCCC2)nc(N2CCCC2)n1` gave an inhibition of 1.8%. Compound `Cc1nnc(SC(C(=O)c2ccccc2)c2ccccc2)[nH]c1=O` (stereo unspecified) has an inhibition of 1.4%. With `CN(Cc1ccc(F)cc1Cl)S(=O)(=O)c1cccs1` the inhibition was -2.3%. For `Cc1ccoc1C(=O)Nc1cccc(Oc2ccccc2)c1`, the inhibition was -0.1%. `COc1cccc(C(NC(C)=O)c2nc(-c3cnc4ccccc4c3)cs2)c1` (stereo unspecified) showed an inhibition of 0.4%. `CCc1nc2c(OCc3ccc(C(F)(F)F)cc3)cccn2c1N(C)C(=O)CC(C)C` gave an inhibition of 0.1%. In the case of `O=C(Nc1nc2ccc([N+](=O)[O-])cc2s1)c1ccncc1`, the inhibition is reported as 68.5% (active). `CCOc1cc(-c2noc(CCCC(=O)NC3CCCCC3)n2)ccc1OC` showed an inhibition of 0.3%. `O=C(CN1CCC(NC(=O)Nc2ccccc2)CC1)Nc1cccc([N+](=O)[O-])c1` gave an inhibition of -0.8%. With `CCOC(=O)c1ccc(NC(=S)N2CCCC2)cc1` the inhibition was -9.2%. In the case of `O=C(CN1C(=O)CC(c2ccccc2)=Nc2ccccc21)NC1CCCCC1`, the inhibition is reported as -0.4%. Work on `Cc1ccc(S(=O)(=O)NCc2nc3ccccc3c(=O)n2N)cc1` yielded an inhibition of 1.2%. In the case of `N#C[C@]1(S(=O)(=O)c2ccccc2)C[C@@H]2ON=C(c3cccc(Br)c3)[C@@H]2C1`, the inhibition is reported as 72.4% (active). For `O=C1CCCc2nn(-c3ccccc3)nc21`, the inhibition was 0.8%. With `O=C(NNC(=O)c1cccc(S(=O)(=O)Nc2ccc(Cl)cc2)c1)c1ccc(=O)[nH]c1` the inhibition was -1.3%. For `O=C(CNCCC1=CCCCC1)Nc1ccccc1N1CCCCCC1`, the inhibition was 11.6%. For `COc1ccccc1N1CC(C(=O)Nc2nnc(SCC(=O)NC(C)C)s2)CC1=O` (stereo unspecified), the inhibition was 0.4%. For `COc1ccc(CCNc2cc(N3CCN(C(=O)c4ccccc4OC)CC3)ccc2[N+](=O)[O-])cc1OC`, the inhibition was 55.3% (active). Work on `O=C(C[C@H]1C[C@@H]2c3cc(NC(=O)C4CCC4)ccc3O[C@@H]2[C@H](CO)O1)NC1CCCCC1` yielded an inhibition of -0.5%. With `Cc1[nH]c2ccccc2c1-c1ccc(Cl)nn1` the inhibition was -1%. For `Cc1ccc(Nc2c3c(nc4ccccc24)CCC3)cc1`, the inhibition was 79.8% (active). `Cc1ccccc1N1CC(C(=O)Nc2ccc(S(=O)(=O)N3CCCC3)cc2)CC1=O` (stereo unspecified) gave an inhibition of -2.9%. Compound `O=C(Nc1cc(S(=O)(=O)N2CCCCC2)ccc1Cl)C1COc2ccccc2O1` (stereo unspecified) has an inhibition of -0.4%. For `O=C1[C@@H]2C(c3cccnc3)=NO[C@@H]2C(=O)N1c1ccc(Cl)cc1Cl`, the inhibition was 2.7%. For `O=C(CN1CCN(C(=O)c2ccco2)CC1)Nc1ccc(Cl)c(C(F)(F)F)c1`, the inhibition was -0.1%. `Cc1ccc(C)c(S(=O)(=O)n2cnc3ccccc32)c1` gave an inhibition of -3.1%. `COc1ccc(NC(=S)NCc2cccs2)c(OC)c1` showed an inhibition of 2.2%. `Cc1ccc(OCc2nnc(NC(=O)OCC(C)C)s2)cc1` showed an inhibition of 0%. Compound `O=C(CCn1nnc2ccccc2c1=O)N[C@@H](Cc1c[nH]c2ccccc12)C(=O)O` has an inhibition of 1.4%. Work on `CCOC(=O)c1c(NC(=O)CNC2CCCc3ccccc32)sc(C(N)=O)c1C` (stereo unspecified) yielded an inhibition of 0.8%. With `O=S(=O)(Nc1ccc(Cl)cn1)c1cnc(Cl)c(Br)c1` the inhibition was 12.7%. Work on `O=C(NC1C2CC3CC(C2)CC1C3)c1ccc(N2CCNCC2)c([N+](=O)[O-])c1` (stereo unspecified) yielded an inhibition of -2.4%. In the case of `COc1ccc(NS(=O)(=O)c2ccc(Oc3c(C#N)cccc3C#N)cc2)cc1`, the inhibition is reported as 91.6% (active). With `Cc1nc(CNS(=O)(=O)c2ccc(Oc3ccccc3)cc2)cs1` the inhibition was 88.7% (active). With `O=C(COc1ncnc2ccccc12)NC(=O)NCc1ccccc1` the inhibition was -0.1%. Compound `CCc1ccccc1NC(=O)CN(C)C(=O)COc1ccc(C)nc1[N+](=O)[O-]` has an inhibition of 14.3%. In the case of `CC1CC(C)CN(CCOc2cccc3ccccc23)C1` (stereo unspecified), the inhibition is reported as -1.7%. `COC(=O)/C(C#N)=C/c1occc1C` showed an inhibition of 1.6%.
